Most compounds without a hit are left out; they make up all but 21% or so of the library.
Shiga toxin inh: blocks Shiga toxin action in Vero cells; Vero cells, Shiga toxin protein synthesis inhibition reporter; inhibition, % at 38.7 µM; hit rate 9.2% among 290,000; AID 2315; in the data active means inhibition mostly above about 28%, no sharp cut-off; inactive means mostly below about 43%; further: 0% is about no effect
Pf growth 48h: inhibits P. falciparum growth in the first generation, 48 h; P. falciparum luciferase growth in erythrocytes, 48 h; Potency, µM (doses to about 28.7 µM), without a hit: top-dose activity change, negative = inhibition, hits mostly inhibitors; hit rate 5.9% among 310,000; AID 504832; further: potency means the concentration at half of the fitted maximal effect; on the % scale 0 is the no-effect control and ±100 the full control effect
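Read-out is firefly luciferase luminescence from an integrated reporter in P. falciparum, so falling signal marks reduced parasite growth. Infected erythrocytes were at 2% hematocrit and 0.1% parasitemia (final) in Albumax-supplemented RPMI 1640.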
CHX counter: affects cycloheximide protein synthesis inhibition readout, counter-screen | cell reporter, cycloheximide protein synthesis inhibition counterscreen | max response, % | hit rate 12% among 300,000 | AID 2314; in the data active means max response mostly above about 13%, no sharp cut-off; inactive means mostly below about 14%; further: read at 38.3 µM for the half of the compounds with a filed dose; 0% is about no effect
Pf growth 96h: inhibits malaria parasite growth, 96 h. AID 504834. Potency, µM (titrated, usually from 28.7 µM), for the others: top-dose activity change, negative = inhibition, most hits filed as inhibitors. hit rate 6.9% among 320,000. P. falciparum luciferase reporter growth, 96 h; further: potency means the concentration at half of the fitted maximal effect; on the % scale 0 is the no-effect control and ±100 the full control effect
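Compounds incubated with erythrocytes infected by luciferase-expressing P. falciparum (2% hematocrit, 0.05% parasitemia final) for 96 hours, 37 C in 5% CO2. Growth inhibition scored as decreased luciferase luminescence.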
Numbers without * were called inactive; i = inactive; ? = inconclusive; . = not tested or not shown; [ ] = dose if it differs, or a comment. Unless noted, the call rests on the fitted dose curve; in most records, active means well fitted inhibition curve with a large enough effect; inconclusive means small, poorly fitted or top-dose-only effect, or another doubt; inactive means no such curve, though single readings can be large or run the other way.

SMILES	Shiga toxin inh	Pf growth 48h	CHX counter	Pf growth 96h
O=C(Nc1cccnc1)c1c(F)c(F)c(F)c(F)c1F	-13	?	-3	.
Cc1c(C(=O)N2CC(C)OC(C)C2)[nH]c2ccc(Br)cc12 (configuration not stated)	-4	?	-2	13µM*
COCCNC(=S)N1CCN(c2nc(-c3ccc(F)cc3)cs2)CC1	19	-17%	12*	?
CC(=O)c1ccc(Oc2cnccn2)cc1	-17	9%	4	124%
Cc1nnc(NC(=O)C2CSC3(C)CCC(=O)N23)s1 (configuration not stated)	.	-1%	.	?
C[C@H](CCC(=O)O)C[C@H](C)C[C@H](C)C(=O)/C=C(\O)[C@H](C)C[C@H](C)C/C=C/[C@@H](C)[C@@H](O)[C@@H](C)[C@@H](O)C[C@@H]1CC[C@@](C)([C@H]2CC[C@@](C)([C@@H](C)O)O2)O1	-3	.	-3	.
O=C(N/N=C/c1cccnc1)C1CC1(c1ccccc1)c1ccccc1 (configuration not stated)	-9	?	-9	-4%
Cc1ccc2nc(-c3ccc(N4C(=O)CC(N5CCC(C(N)=O)CC5)C4=O)cc3)sc2c1 (configuration not stated)	33	62%	26*	25%
O=C(Nc1ccccc1C(=O)N1CCCCC1)c1ccc(Cl)cc1Cl	4	-23%	-1	23%
CCS(=O)(=O)c1ccc(O)c(NC(=O)Nc2cccc3ccccc23)c1	-5	19%	-1	21%
COc1ccc(-c2c(C#Cc3ccsc3)c3ccccc3n2C)cc1	39*	?	23*	3.3µM*
Fc1ccccc1NC(=S)NN(Cc1ccccc1)c1ccccc1	-20	-26%	-1	.
CNC(=S)N/N=C/c1ccc(-c2ccc(Cl)c([N+](=O)[O-])c2)o1	28	?	5	-26%
O=C(Cc1ccc(Br)cc1)N(Cc1ccccc1)c1ccccn1	17	-11%	3	-8%
O=C(Cc1cccc2ccccc12)N/N=C/c1ccncc1	24	0%	-3	10µM*
COc1ccccc1N1CCN(C(=O)c2cc(-c3ccc(C)cc3)on2)CC1	55*	15%	19*	.
COc1ccccc1C(=O)N/C(=N/c1nc(C)cc(C)n1)Nc1ccccc1	16	0%	12*	7%
CC(=O)Nc1nc2c(ccc3ccccc32)s1	20	47%	9.9*	10µM*
CN(Cc1c(F)cccc1Cl)C(=O)c1ccc(NS(=O)(=O)c2ccc3[nH]c(=O)[nH]c3c2)cc1	.	13%	.	?
O=S(=O)(c1ccc2c(c1)OCCO2)N1CCN(c2nc(-c3cccnc3)nc3ccccc23)CC1	-19	?	-4	?
NC(=O)C1CCN(C(=O)CCSCc2ccc(Cl)c(Cl)c2)CC1	-28	0%	2	?
Cc1ccc(SCC(=O)NNC(=O)C2CCCCC2)cc1	-2	?	6	10%
CC(C)(C)n1ncc2c(=O)n(CC(=O)Nc3ccc(Cl)cc3)cnc21	-6	-22%	1	275%
Cc1c(/C=N/n2cnnc2)c2ccccc2n1CCOc1ccccc1	-13	13µM*	-4	?
C[C@]12CC(O)C3C(CCC4=CC(=O)CC[C@@]43C)C1CCC2c1csc(-c2ccccc2)n1 (some centres not stated)	-7	5.2µM*	-6	?
SMILES	Shiga toxin inh	Pf growth 48h	CHX counter	Pf growth 96h
CCOc1ccccc1OCCCC(=O)N1CCN(S(=O)(=O)c2ccc(C)cc2)CC1	-5	?	-4	?
CCCNC(=O)C(Cc1ccc(I)cc1)NC(=O)c1ccc2ccccc2n1 (configuration not stated)	.	?	.	-2%
CC(=O)N1CC(=O)N=C1SCC(=O)Nc1nc(C)c(-c2ccccc2)s1	37*	-79%	33*	-25%
Cc1cc(C(=O)NC2CCCN(Cc3ccccc3F)C2)n[nH]1 (configuration not stated)	-12	-1%	-1	?
CCc1c(C)nc(SCC(N)=O)c(C#N)c1C	10	.	12	-30%
CCn1c(SC)nnc1C1CCN(CC(=O)Nc2ccccc2N2CCOCC2)CC1	-26	-14%	2	?
COC(=O)c1nn(-c2nc(-c3cccc(OC)c3)cc(C(F)(F)F)n2)cc1[N+](=O)[O-]	3	-6%	-6	?
Cc1ccc(C(O)(c2ccc(C)c(C)c2)C2CN3CCC2CC3)cc1C (configuration not stated)	-13	4%[0.00184 µM]	-7	?
CCCOc1cccc(-c2cc(C(=O)N/N=C/c3cccnc3)c3ccccc3n2)c1	76*	?	30*	?
COC(=O)Nc1sc2c(c1C(N)=O)CCC(C)C2 (configuration not stated)	-3	2%	-2	-11%
CSc1cccc(CNC(=O)C2CCC(=O)N(CCCN3CCCC3=O)C2)c1 (configuration not stated)	-16	26%	-11	-23%
O=C(CCCN=C1NS(=O)(=O)c2ccccc21)OCC(=O)c1ccccc1Cl	.	?	.	18%
CCCCC(O)(c1ccccc1)C(CN1CCOCC1)c1ccccc1 (configuration not stated)	-2	?	-3	27%
O=C(CNC(=O)c1ccccc1F)N/N=C/c1cccnc1	16	36%	31*	75%
COC(OC)c1ccc(C#N)c(=O)[nH]1	-6	?	11	25%
COc1ccc(NC(C)=O)cc1S(=O)(=O)NC(C)c1ccc(-n2ccnc2)cc1 (configuration not stated)	.	-11%	.	-26%
Cc1ccc(C)c(OCc2cc(C(=O)NC3CCN(Cc4ccccc4)CC3)no2)c1	23	?	29*	?
Cc1ccc(CNC(=O)CN2C(=O)CSc3ccc(S(=O)(=O)N4CCCCC4)cc32)cc1	-9	?	0	19%
COc1ccc(C2SCCN2C(=S)Nc2cccc(Cl)c2)cc1 (configuration not stated)	12	2.3µM*	7	2.1µM*
Cc1nc(SCC(=O)OCc2ccccc2)c2c(=O)n(C)c(=O)n(C)c2n1	-1	7.4µM*	-2	?
COC(=O)c1ccc(CN2CCCC(CO)(Cc3ccccc3F)C2)cc1 (configuration not stated)	-6	13%	-4	?
COc1ccccc1N1CCN(/N=C/c2cc(Br)ccc2F)CC1	22	21%	16*	66%
CC(C)(C)n1ncc2c(=O)n(Cc3c(F)cccc3Cl)cnc21	52	?	16*	?
CCOC(=O)c1sc(=NC(=O)c2ccc(C)c(C)c2)n(C)c1C	67*	83%	63*	20%
C=C(C)CN(CC)C(=O)CN1C(=O)NC(C)(c2ccc3ccccc3c2)C1=O (configuration not stated)	-5	18%	-5	26%
C#Cc1ccc(CN2CCC(Oc3cc(C(=O)NC4CC4)ccc3OC)CC2)cc1	-5	13µM*	1	-1%
CCOc1ccc(NC(=O)CN(C)c2nnnn2-c2ccccc2)cc1OCC	-4	3%	-2	-10%
COc1cccc(C(=O)/C=C/c2ccc(N3CCCCC3)c([N+](=O)[O-])c2)c1	60*	?	29*	-77%
CCC1Sc2ccc(S(=O)(=O)CCC(=O)N3CCc4ccccc43)cc2NC1=O (configuration not stated)	20	17%	-3	28%
NNC(=O)CN1C(CN2CCOCC2)=Nc2ccc(Br)cc2C1c1ccccc1 (configuration not stated)	-6	?	-7	13µM*

From PubChem BioAssay
